B2AR arrestin: qHTS assay of beta-arrestin-biased ligands of beta2-adrenergic receptor; beta-arrestin recruitment to beta2AR, cell-based reporter; Potency, µM (series often up to 46.1 µM), without a hit: at the highest dose activation, most hits filed as activators; hit rate 0.02% among 330,000; AID 492947, 2010;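 further: potency means the concentration at half of the fitted maximal effect; 0% = DMSO controls and full agonism = EC100 isoproterenol or metaproterenol; nearly all actives have a fitted effect of over 65% in size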
DRD3 agonist: qHTS of D3 Dopamine Receptor Agonist: qHTS; D(3) dopamine receptor (Homo sapiens), P35462; D3R DiscoveRx beta-arrestin cells, luminescence, 90 min; max activation, %; hit rate 0.58% among 410,000; AID 652048, 2013; in the data active means max activation above about 30%; further: 0% is about no effect
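Agonist-mode cell screen: cells plated at 1500/well and incubated overnight at 37 °C, then exposed to library compounds for 90 min at 37 °C. Detection reagent was added for 30–60 min at room temperature, and luminescence was read.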
a7 integrin act: qHTS for Activators of Integrin-Mediated Alleviation for Muscular Dystrophy; hit rate 0.064% among 350,000; Potency, µM (highest dose often 38.3 µM), for inactives: at the top dose activation, hits mostly activators; alpha7betagal myoblasts, beta-gal FDG fluorescence, 48 h;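 further: potency means the concentration at half of the fitted maximal effect; 100% = response of the positive control SU9516; nearly all actives have a fitted effect of over 60% in size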
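alpha7betagal+/- myoblasts (passage 13, 250/well) treated 48 h at 37C with compounds at 1:260 dilution of DMSO stock. Lysed, then beta-galactosidase activity read as FDG fluorescence (ex 480/em 540) after 30 min, with pre-read for autofluorescence.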
mIDH1 inhibitor: qHTS for Inhibitors of mutant isocitrate dehydrogenase 1 (IDH1): qHTS; IDH1-R132H enzyme, NADPH consumption, diaphorase/resazurin fluorescence; Isocitrate dehydrogenase [NADP] cytoplasmic (Homo sapiens), O75874; hit rate 0.093% among 390,000; Potency, µM (top dose mostly 76.6 µM), without a hit: at the top dose activity change, negative = inhibition, usual class: inhibitors; further: potency means the concentration at half of the fitted maximal effect; on the % scale 0 is the no-effect control and ±100 the full control effect; nearly all actives have a fitted effect of over 65% in size
Target sequence (O75874 whole entry R132H, stated change not applied): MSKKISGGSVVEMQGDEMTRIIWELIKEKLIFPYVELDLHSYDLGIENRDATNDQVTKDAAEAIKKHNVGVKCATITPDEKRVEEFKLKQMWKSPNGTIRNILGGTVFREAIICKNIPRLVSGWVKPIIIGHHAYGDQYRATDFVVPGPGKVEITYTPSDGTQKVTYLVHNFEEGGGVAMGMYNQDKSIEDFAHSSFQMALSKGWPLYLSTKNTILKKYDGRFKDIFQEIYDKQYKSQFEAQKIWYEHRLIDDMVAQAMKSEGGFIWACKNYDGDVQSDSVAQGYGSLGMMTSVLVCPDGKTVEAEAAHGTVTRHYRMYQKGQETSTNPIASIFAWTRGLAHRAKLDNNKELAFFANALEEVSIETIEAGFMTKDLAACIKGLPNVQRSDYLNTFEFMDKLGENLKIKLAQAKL
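IDH1-R132H (0.5 ug/mL) preincubated 30 min with compound, then NADPH (0.016 mM) and alpha-KG (2 mM) added; 80 min at RT, pH 7.5. Remaining NADPH coupled via diaphorase/resazurin to fluorescence (540/590 nm); concentration-response curves normalized to no-enzyme control.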
D3 antag: qHTS of D3 Dopamine Receptor Antagonist: qHTS; D(3) dopamine receptor (Homo sapiens), P35462; D3R cells, DiscoveRx beta-arrestin luminescence, antagonist mode; active compounds read low; max response, negative = inhibition, %; hit rate 2.5% among 360,000; in the data active means max response below about -50%; inconclusive means no clear call, values can overlap the other calls; further: on the % scale 0 is the no-effect control and ±100 the full control effect
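Cells plated overnight at 1500 cells/well, then exposed to library compounds with dopamine controls for 90 minutes at 37 degrees C. DiscoveRx reagent added for 30–60 minutes at room temperature; luminescence read, quantitative HTS format.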
* = called active by the depositor; ? = inconclusive; . = no result shown. Rows were chosen to be rich in hits. Some 2.9% of all compounds tested hit in one or more screens of this group. Unless noted, the call rests on the fitted dose curve; in most records, active means well fitted curve in the direction sought with a large enough effect; inconclusive means small, poorly fitted or top-dose-only effect, or another doubt; inactive means no such curve, though single readings can be large; an effect the other way counts as inactive or inconclusive.

SMILES	B2AR arrestin	DRD3 agonist	a7 integrin act	mIDH1 inhibitor	D3 antag
Cc1nn(-c2ccccc2)c2[nH]c(=O)c(CNCCN3CCOCC3)cc12	-0.1%	1.5	9.9%	-1.0%	-65.6*
COc1cc(NC(=S)NCCC(c2ccccc2)c2ccccc2)c(OC)cc1Cl	-0.7%	0.5	20.7%	1.2%	-11.1
CCOc1ccccc1NC(=O)c1c2c(nc3ccccc13)C(=O)N(C1CCCCC1)C2	.	0.8	.	-22.3%	.
CN(C)C(CNC(=O)c1ccc(C(=O)c2ccccc2)cc1)c1ccccc1 (configuration not stated)	0.0%	-19.4	-44.0%	9.5%	-56.5*
Clc1cccc(-n2cc(-c3ccccc3)c3c(NC4CCCC4)ncnc32)c1	.	-5.3	.	-7.3%	.
O=C(O)CSCCC(=O)Nc1ccc(F)cc1	-0.7%	40.7*	1.2%	4.9%	-18.1
CCOC(=O)c1cc(C#N)c(N2CCN(C)CC2)nc1-c1ccccc1	0.3%	-22.8	0.0%	1.0%	-69.4*
S=C(NCc1ccc(Cl)cc1)NC1CCN(Cc2ccccc2)CC1	-0.3%	-15.6	-52.1%	-3.1%	-65.9*
COc1cc(N=Nc2ccc3ccccc3c2)ccc1O	0.5%	-2.2	-31.0%	1.6%	-22.0
CCCCN1C[C@H](CO)Oc2cccc(F)c2S1(=O)=O	.	-1.0	23.3%	2.3%	-17.0
CCN(CC(=O)Nc1c(F)cccc1F)C(=O)CNC(=O)C1CCCCC1	-0.1%	-5.2	19.3%	0.0%	-0.4
COc1cccc(NC(=O)CCN2CCN(c3ccccc3F)CC2)c1	0.2%	39.3*	3.7%	-3.8%	?
COCCNc1nc(Oc2ccc(C(N)=O)cc2)c2sccc2n1	.	43.1*	.	.	-2.5
C=CCOC1=CS(=O)(=O)N(Cc2ccc(Br)cc2)c2ccc(Br)cc21	-0.5%	41.6*	2.6%	-5.0%	-4.1
CCC(=O)Nc1ccccc1-c1nc2ccccc2n(CC(=O)c2ccc(Cl)cc2)c1=O	.	-0.3	.	12.3%	.
CC1CCN(CC(O)COCCOc2ccc(Br)cc2)CC1 (configuration not stated)	0.0%	-3.2	0.0%	6.9%	21.2
CCN(CC)S(=O)(=O)c1ccc(Cl)c(C(=O)NC2CCN(Cc3ccccc3)CC2)c1	-0.7%	-5.6	24.1%	2.4%	-65.4*
Fc1cccc(CNc2ncnc3ccc(-c4ccoc4)cc23)c1	-0.7%	.	.	.	.
CCOC(=O)N1CCC(N2CCN(S(=O)(=O)CC)CC2)CC1	-0.1%	-5.4	-8.3%	-7.7%	-132.9*
COc1ccc(NC(=O)CCN2CCCCCC2)c(OC)c1	-0.2%	-23.8	5.2%	5.4%	-55.1*
CC(C)(C)OC(=O)N1CCC(NC(=O)c2nc[nH]c2C(=O)N2CCN(c3ccccc3)CC2)CC1	-0.9%	51.4*	-15.3%	-12.7%	8.9
CCN(CCC(=O)Nc1cc([N+](=O)[O-])ccc1OC)Cc1ccccc1	-0.4%	-24.7	13.1%	-0.5%	-80.6*
Cc1cc(C)c2nc(N3C(=O)C(O)=C(C(=O)c4ccco4)C3c3ccco3)sc2c1 (configuration not stated)	-0.7%	31.4*	-29.8%	11.9%	74.7
Cc1c(Cl)cccc1NC(=O)CSc1ncc(S(=O)(=O)c2ccc(C(C)C)cc2)c(=O)[nH]1	.	-4.5	.	-22.1%	.
O=C(Cn1c(SCc2ccc(F)cc2)nc2cccnc21)Nc1ccccc1F	.	16.6	.	-4.9%	.
SMILES	B2AR arrestin	DRD3 agonist	a7 integrin act	mIDH1 inhibitor	D3 antag
CCC(=O)Oc1cc(C(C)(C)C)cc2cc(-c3nc(-c4ccc(OC)cc4OC)no3)c(=O)oc12	.	-17.2	.	10.6%	.
Cc1cc(C)c(C)c(OCCCCN2CCCCC2)c1	-0.8%	-24.4	-14.5%	5.9%	-55.1*
O=C1C2CCC(C2)C1CN1CCOCC1 (configuration not stated)	.	6.3	?	-2.9%	2.5
Cc1ccc(SCC(=O)Nc2ccc(N3CCN(C)CC3)c(F)c2)cc1	0.1%	-11.8	-22.9%	-2.7%	-52.8*
Cc1ccc(OCCN2CCN(C)CC2)c([N+](=O)[O-])c1	-0.5%	7.2	-12.4%	5.7%	-53.1*
O=C(NCc1ccccc1)c1ccc(Cn2c(=O)c3cccn3c3cccnc32)cc1	.	-7.5	.	21.5%	.
COc1ccccc1C(=O)Nc1ccc2nc(SCCOc3ccccc3C)sc2c1	.	-5.7	.	-3.8%	.
CN(CCOC(=O)c1ccccc1)Cc1ccccc1	0.0%	-7.9	-3.6%	2.2%	?
CSc1nsc(SCC(=O)Nc2ccccc2F)n1	-0.1%	1.1	-11.9%	14.3%	-5.2
CCCCNc1c(-c2cccc(-c3cc(C(C)=O)cs3)c2)nc2ccc(C)cn12	0.0%	12.6	-46.0%	6.7%	80.8
COCCNC(=O)c1onc(CCl)c1C(=O)OC	-0.5%	-12.5	6.2%	-22.7%	-29.3
Cc1ccc(NC(=O)C2CCCN(c3ncnc4onc(C)c34)C2)c(Cl)c1 (configuration not stated)	.	10.5	.	5.6%	.
CC(=O)N1CCc2cc(S(=O)(=O)NC(Cc3ccccc3)C(=O)Nc3cc(C)ccn3)ccc21 (configuration not stated)	0.4%	-11.6	-15.8%	6.9%	-70.6*
Cc1ccc(NC(=O)[C@H](NC(=O)[C@@H]2Cc3ccccc3CN2)c2ccccc2)cc1C	3.2%	-20.9	?	7.8%	-101.0*
CC1CCN(CCCNC(=O)c2ccc3c(=O)n(CCc4ccccc4)c(=O)[nH]c3c2)CC1	-0.1%	-5.3	-25.9%	3.1%	-28.0
COc1ccc(-c2cc(-c3nnc(COC(=O)C4CC4C)o3)c3ccccc3n2)cc1OC (configuration not stated)	-0.4%	50.5*	-2.7%	3.3%	34.2
O=C(NCc1ccccn1)c1ccc(NS(=O)(=O)c2cccc(Cl)c2)cc1	-0.3%	-14.9	14.4%	-2.8%	-60.6*
CCOC(=O)C1CCCN(CCC(=O)Nc2ccccc2)C1 (configuration not stated)	-0.1%	-13.3	9.7%	6.0%	-8.0

Screening results: PubChem, National Center for Advancing Translational Sciences (NCATS)
